Hits are enriched below; roughly 17% of the tested compounds scored in any of these assays.
S2 tox: viability counter-screen for ATXN expression inhibitors. S2 cells (HEK-293 line with an ATXN2-luciferase reporter) viability, CellTiter-Fluor protease fluorescence, 24 h. Potency, µM (highest dose often 56.7 µM), actives largely listed as cytotoxic. 0.49% of 400,000 active. AID 651635; also: nearly all actives have a fitted effect of over 40% in size
TGFb inhibitor: TGF-b pathway inhibition. HepG2 CAGA-GFP TGF-b/SMAD3 reporter, GFP fluorescence, 18 h; TGF-beta stimulated, 500 pg/mL final. Potency, µM (doses to about 46.1 µM), actives largely listed as inhibitors. 1.2% of 410,000 active; also: nearly all actives have a fitted effect of over 65% in size
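HEPG2 CAGA-GFP cells (1000/well, DMEM with 1% FBS) were pre-incubated 2 h at 37 degrees C, given compound by pin tool, then stimulated with TGF-beta at 500 pg/mL final for 18 h before per-cell GFP fluorescence imaging.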
DT40 TDP1 CPT: growth inhibition of DT40 Tdp1-/-;hTDP1 cells with camptothecin (screen for TDP1 inhibitors) | AID 686979 | 12% of 420,000 active | chicken DT40 Tdp1-/-;hTDP1 cells + 20 nM CPT, ATP luminescence, 48 h | Potency, µM (titrated, usually from 46.2 µM), most hits filed as inhibitors; also: nearly all actives have a fitted effect of over 55% in size
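Cell growth measured by CellTiter-Glo luminescence after a minimum 48 h, 37 C compound exposure with 20 nM CPT in Tdp1-knockout DT40 cells stably expressing hTDP1, seeded 400/well; qHTS titration format.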
HepG2 tox: counter-screen for TGF-b inhibitors: cytotoxicity in HepG2 cells; HepG2 CAGA-GFP viability, ATP luminescence, 18 h; Potency, µM (highest dose often 46.1 µM), usual class: cytotoxic; 0.76% of 410,000 active
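HepG2 CAGA-GFP cells (1000/well, DMEM with 1% FBS) received compound, then TGF-beta at 500 pg/mL final, and were incubated 18 hours at 37 degrees C. Viability was read by CellTiter-Glo luminescence. Media-only wells were set as complete cell-killing and DMSO as no toxicity.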
DT40 TDP1 no CPT: qHTS for Inhibitors of human tyrosyl-DNA phosphodiesterase 1 (TDP1): qHTS in cells in absence of CPT. DT40 Tdp1-/- hTDP1 cells, no CPT, ATP luminescence, 48 h. Potency, µM (series often up to 46.2 µM), usual class: inhibitors. 15% of 420,000 active. AID 686978, 2013; also: nearly all actives have a fitted effect of over 55% in size
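Luminescent ATP content (CellTiter-Glo) served as the growth readout. Knockout chicken DT40 cells expressing human TDP1 were exposed to compounds without camptothecin for a minimum 48 hr at 37 °C.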
ATXN2 expr inh: reduces ATXN2 reporter expression in HEK-293 cells; HEK-293 ATXN2-luciferase reporter, luminescence, 24 h; Potency, µM (top dose mostly 57 µM), actives largely listed as inhibitors; 0.72% of 360,000 active; AID 1745845; also: nearly all actives have a fitted effect of over 55% in size
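qHTS (up to 57 uM final) was run with 24 h compound exposure of reporter cells at 37 °C. Each well was multiplexed: SteadyGlo luminescence measured ATXN2-luciferase expression after a fluorogenic Gly-Phe-AFC viability readout (25 uM final).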
Hits are given with their value; n = inactive; u = inconclusive; x = not tested or not shown; ! = a repeat was not active. Calls follow the shape of the dose curve; as a rule, active = well fitted curve in the direction sought with a large enough effect; inconclusive = small, poorly fitted or top-dose-only effect, or another doubt; inactive = no such curve, though single readings can be large; an effect the other way counts as inactive or inconclusive.

SMILES	S2 tox	TGFb inhibitor	DT40 TDP1 CPT	HepG2 tox	DT40 TDP1 no CPT	ATXN2 expr inh
OC(c1cc(-c2ccc(Cl)cc2)nc2ccccc12)C1CCCCN1 (stereo not given)	u	n	23.1µM	n	25.9µM	x
COc1ccc(CNC(=O)O[C@H]2CN(C(=O)OC(C)C)N(C(=O)OC(C)C)[C@@H]3CN(S(=O)(=O)c4ccc(C)cc4)C[C@]23O)cc1OC	u	n	u	n	23µM	n
CN(CC(=O)Nc1ccccc1C(F)(F)F)C(=O)CSc1nnc(-c2ccncc2)n1C	n	n	n	n	n	x
CCOC(=O)C1CCN(C(=O)Cn2ncc3c([nH]c4ccccc43)c2=O)CC1	n	n	n	n	n	n
O=C(NCc1cccs1)C1CCN(S(=O)(=O)c2ccccc2F)CC1	n	n	n	n	n	x
CC(=O)Nc1nonc1-c1nnc(SCC(=O)Nc2ccccc2)n1-c1ccccc1	n	n	n	n	n	n
Cc1ccc2c(c1)c1c3n2CCN(C(=O)CCl)C3CCC1 (stereo not given)	u	u	4.6µM	n	3.3µM	n
COc1cc(OC)cc(-c2c(C#Cc3ccsc3)c3cc(-c4cnc(OC)nc4)ccc3n2C)c1	n	n	16µM	n	u	n
FC(F)(F)c1ccccc1Cc1c(C2CCCCC2)nc2c3ccccc3ccn12	n	u	u	n	u	n
O=C(Nc1ccccc1)Nc1cc(Cl)cc(Cl)c1	u	16µM	6.5µM	n	12µM	u
CCC1CN(C(=O)N2CCC(C(=O)NCCc3ccccc3OC)CC2)c2ccccc2O1 (stereo not given)	n	n	u	n	13µM	n
O=C(Cn1nnc(-c2ccccc2)n1)Nc1cccc(S(=O)(=O)N2CCCC2)c1	n	u	18.4µM	n	20.6µM	n
Cc1ccc(C(=O)NC(=S)NCC2CCCO2)cc1[N+](=O)[O-] (stereo not given)	n	n	n	n	u	n
O=C(COC(=O)C1CC2C=CC1C2)Nc1ccc2c(c1)OC(F)(F)O2 (stereo not given)	n	n	n	n	u	n
CCN(CC(=O)Nc1ccc(NC(C)=O)cc1)C(=O)/C=C/c1cn(-c2ccccc2)nc1-c1ccc(C)cc1	u	n	u	n	20.6µM	n
CN1CCN(S(=O)(=O)c2ccc(C(F)(F)F)cc2)C(c2ccccc2)C1 (stereo not given)	u	n	n	n	u	x
CCn1ncc(CN2CCCC(C(=O)c3cccc(OC(C)C)c3)C2)c1C (stereo not given)	n	n	u	n	u	x
O=C(C[n+]1ccc(/C=C/c2c[nH]c3ccccc23)c2ccccc21)c1ccccc1	x	n	n	n	u	x
Cc1ccc(C(=O)N2CCN(c3ccccc3)CC2)cc1S(=O)(=O)N1CCCC1	n	n	29µM	n	u	n
CCOc1ccc(CN(C)CC(=O)Nc2ccc([N+](=O)[O-])cc2Cl)cc1	n	n	u	n	18µM	n
COc1ccc(C(=O)NCc2ccc3c(c2)CCN3C(C)=O)c(OC)c1	x	n	n	n	n	x
COc1ccccc1Cn1cnc2cccnc21	n	n	n	n	n	n
Cc1noc(C)c1C(=O)N1CCC2(CC1)CCN(c1ccccn1)CC2	x	x	n	x	u	x
Cc1ccc(CCNC(=O)c2sc3nc4n(c(=O)c3c2C)CCCC4)cc1	x	n	u	n	u	x
COc1ccc(N)cc1-n1c(C)ccc1C	n	n	7.3µM	n	n	u
SMILES	S2 tox	TGFb inhibitor	DT40 TDP1 CPT	HepG2 tox	DT40 TDP1 no CPT	ATXN2 expr inh
CCOc1ccc(CCNC(=O)CS(=O)(=O)Cc2nc(-c3ccc(OC)cc3)oc2C)cc1	n	u	n	n	u	n
c1ccc(Nc2ncnc3c2oc2ccccc23)cc1	n	n	10µM	n	u	n
O=C(NCc1ccncc1)[C@@H]1CCCN1C(=O)[C@@H]1CCCN1C(=O)c1cccc2ccccc12	u	x	n	x	n	n
COc1ccccc1Cn1c(CNS(=O)(=O)c2cccc([N+](=O)[O-])c2)nc2cccnc21	x	u	20.6µM	n	16.4µM	x
Cc1ccc(CCNC(=O)CCSCc2ccccc2F)cc1	x	n	n	n	n	x
CN(C)c1ccc(C=C2c3ccccc3-c3ccccc32)cc1	x	n	u	n	22.4µM	x
COc1ccc(OCC(=O)OCC(=O)NC2CCCCC2C)cc1 (stereo not given)	x	n	n	n	n	x
Cc1cc(O)ccc1Nc1nc2ccccc2nc1Nc1ccc(O)cc1C	n	u	8.2µM	n	5.2µM	n
CCn1c(SCC(=O)Nc2cccc(C)c2)nc2nc3c(cc2c1=O)COC(C)(C)C3	x	n	26µM	n	18µM	u
O=C(NCc1ccco1)c1cccnc1-c1nc2ccccc2s1	n	n	21µM	n	29µM	n
CSc1ncccc1C(=O)NC1CCN(Cc2ccccc2)CC1	n	n	n	n	n	n
NS(=O)(=O)c1cccc(NC(=O)COC(=O)C2(c3cccc(F)c3)CCCC2)c1	n	n	u	n	u	n
COc1ccc([C@H]2C[C@@H](O)C[C@@H](CCn3cc(-c4ccccc4)nn3)O2)cc1	n	x	n	x	n	n
CNC(=O)CSc1nnc(-c2ccco2)n1-c1cccc(OC)c1	n	n	n	n	n	n
CCCC(=O)NC1CCc2cc(OC)c(OC)c(OC)c2-c2ccc(OC)c(=O)cc21 (stereo not given)	n	u	0.016µM	n	0.016µM	n
O=C(NC1(C(F)(F)F)C(=O)Nc2c1c(=O)[nH]c(=O)n2-c1ccccc1)c1ccccc1 (stereo not given)	n	n	n	n	u	n
O=C1/C(=C/c2ccc(N3CCOCC3)o2)SC(=Nc2ccccc2)N1CCc1c[nH]c2ccccc12	u	n	2.91µM	12.6µM	2.06µM	17.8µM
Cc1nc(-c2ccc(NC(=O)c3ccccc3Br)cc2)cs1	n	n	n	n	n	n
Cc1cccnc1NC(=O)NC(=O)c1ccc(C(C)(C)C)s1	n	n	u	n	16.4µM	n
Cc1ccc(Sc2ccc(N3CCCC(C(=O)Nc4ccc(F)cc4F)C3)nn2)cc1 (stereo not given)	n	n	15µM	n	18µM	n
CC(C)(C(=O)O)c1ccc([C@H](O)CCCN2CCC(C(O)(c3ccccc3)c3ccccc3)CC2)cc1	n	n	n	n	n	n
CC(C)C(C=Cc1ccccc1)=NNS(=O)(=O)c1ccccc1	n	n	8.2µM	n	n	n
COC(=O)c1ccc(Cl)cc1NC(=O)N(Cc1ccc(OC)cc1)C1CCN(C(C)=O)CC1	u	n	u	n	7.31µM	n

High-throughput results: PubChem BioAssay, National Center for Advancing Translational Sciences (NCATS)
